Source: the supplement of paper PMC3334620
The full ranking holds about 33,000 sequences; the median of “E-score (-0.5 to 0.5)” is about -8e-05, and the highest 2% start at about 0.23. The list comes from a sample in which the highest values are over-represented; it also holds similar and randomly drawn sequences.

Molecular target: T1, Nrg2 (UniProt P38082)
T1 sequence: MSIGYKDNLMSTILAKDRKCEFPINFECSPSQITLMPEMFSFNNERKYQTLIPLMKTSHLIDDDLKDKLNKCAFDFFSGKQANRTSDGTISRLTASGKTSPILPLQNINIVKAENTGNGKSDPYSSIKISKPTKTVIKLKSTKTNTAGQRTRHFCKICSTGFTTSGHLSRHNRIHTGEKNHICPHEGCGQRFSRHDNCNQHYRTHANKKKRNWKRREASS
Assay: PBM E-score (8-mer binding enrichment) (E-score (-0.5 to 0.5)); higher = stronger / more preferred TF binding
Settings: protein concentration: 100 nM; construct: GST-full length
How it was run: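 Using PURExpress in vitro transcription/translation, GST-tagged yeast transcription factors were made in full-length or DNA-binding-domain form. These were applied at about 100-200 nM to double-stranded universal all-10-mer Agilent arrays, and bound protein was detected with fluorescent anti-GST. Scans were normalised with masliner before the Universal PBM Analysis Suite assigned E-scores to ungapped eight-base words pooled with their reverse complements.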

Row | Sequence | PBM E-score
1 | GGTGAATA | 0.104
2 | AAACCGCC | 0.041
3 | CCAATACC | 0.0351
4 | AAATATTA | 0.247
5 | CAGACAAC | 0.178
6 | GATGAAAA | 0.0467
7 | ATTGCAGC | 0.0702
8 | GGATACAC | -0.0641
9 | ACCGACAA | 0.0162
10 | GTTTGCGA | 0.0803
11 | AGTGCAAA | 0.258
12 | CACGCGCA | -0.0169
13 | CCAACACG | 0.0552
14 | AATTGCTG | 0.257
15 | CTATGATA | 0.0584
16 | ACAGTAGA | 0.138
17 | AACCTGGG | -0.131
18 | ACCCCTGG | 0.0828
19 | CGGATAAA | 0.234
20 | CCGCGAAA | 0.0786
21 | GGTTCAGA | 0.0397
22 | AGTCCCAC | -0.079

Row | Sequence | PBM E-score
23 | GACTCACA | 0.0103
24 | ATCGATTA | 0.0753
25 | CGCAGAAA | 0.0592
26 | ATCGTGAA | -0.0316
27 | AGTTGATC | 0.137
28 | AGCTTACA | 0.128
29 | CAAGAACC | 0.172
30 | GGCATGCA | -0.113
31 | CGCCAAAA | 0.119
32 | AGCGTTAT | -0.0753
33 | AATTGGGT | 0.26
34 | ATTTCCCC | 0.153
35 | AAATTGCA | 0.232
36 | CTTATAAA | 0.131
37 | AGCGCGAG | 0.0635
38 | ACGAGTAT | 0.0482
39 | ACATTAAA | 0.143
40 | ACAAGAAC | 0.262
41 | GGGGCCCC | 0.267
42 | GGGGACCC | 0.143
43 | CATATCGA | 0.118
44 | CTATTAAA | 0.151

Row | Sequence | PBM E-score
45 | CCCAGTCG | -0.143
46 | CCATAGGG | 0.00266
47 | AAGCAGTA | -0.0813
48 | AAACAAAA | 0.0254
49 | AAACTAGG | -0.0197
50 | CGGGTCAG | 0.023
51 | ACTCAGGC | 0.00622
52 | GTATGCAA | 0.0781
53 | AAGTTTCA | 0.149
54 | ATATCGAT | 0.213
55 | AAGGGTTG | 0.167
56 | GCTTCTCA | 0.00982
57 | CAGGGTTC | 0.387
58 | ATTGCGCA | 0.143
59 | GCGTTAGA | 0.0176
60 | CGAGTTAA | 0.264
61 | GATCCAGA | 0.187
62 | AGCTTTAG | -0.105
63 | CGTATTTA | 0.248
64 | CAACTCGA | 0.0207
65 | AATCGTTC | 0.0566
66 | AGTATACG | 0.0367

Row | Sequence | PBM E-score
67 | ATCGCGCA | -0.004
68 | CAAAACCA | 0.249
69 | CACCGCAG | 0.0838
70 | TCTACGCA | 0.0696
71 | TAATATCA | 0.0975
72 | GGTGCCTA | -0.0877
73 | ACTCGCGA | 0.273
74 | TACCCCTA | 0.173
75 | CCCTGCAG | 0.26
76 | AAGCTACT | 0.0546
77 | ACATAATA | 0.295
78 | TATATAAA | 0.2
79 | AGCTGGCG | -0.158
80 | CCAAAGCA | 0.119
81 | CGTGCCAA | -0.033
82 | ATCTCATC | 0.0993
83 | CCCATGGG | 0.323
84 | GAGGGCCC | 0.151
85 | ACTAGGAC | -0.00051
86 | AAGGACCT | 0.0061
87 | CGTCTTGC | 0.0795
88 | CCCGACAA | 0.261
